Screens deposited in PubChem BioAssay by National Center for Advancing Translational Sciences (NCATS).
AMA1-RON2 inh – disrupts binding of P. falciparum AMA1 to RON2; AlphaScreen AMA1-biotinylated RON2 peptide binding; Potency, µM (doses to about 58.2 µM), for the others: top-dose activity change, negative = inhibition, usual class: inhibitors; 360,000 tested, 0.2% active; AID 720542;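 note: 0% = vehicle wells and -100% = peptide control; nearly all actives have a fitted effect of over 45% in size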
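AMA1 (3D7) with his tag at 25 nM final met compounds first, then biotinylated RON2 peptide at 25 nM; detection used donor plus acceptor beads, 10 µg/mL apiece, read by AlphaScreen after 30 min at room temperature.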
HCV inhibitor – HCV inhibition; Potency, µM (highest dose often 41.8 µM), without a hit: top-dose activity change, negative = inhibition, usual class: inhibitors; 340,000 tested, 3.4% active; Huh7.5.1 HCVcc-Cre infection, luciferase reporter, 44 h
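Reporter virus HCVcc-Cre (~0.5 moi) infects cells exposed to compound; seeding density 1,000 cells/well with 4 h settling beforehand. Luminescence, 15 sec read, taken 44 h post-infection following a 15 min RT substrate incubation.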
Pf growth 96h – P. falciparum growth inhibition at 96 hours; P. falciparum luciferase reporter growth, 96 h; Potency, µM (doses to about 28.7 µM), inactives show top-dose activity change, negative = inhibition, actives largely listed as inhibitors; 320,000 tested, 6.9% active; AID 504834
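Infected RBCs, 2% Hct / 0.05% parasitemia final; luciferase-reporter P. falciparum; cpd 96 h, 37 C, 5% CO2; luciferase detection reagent; luminescence.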
Pf growth 48h – P. falciparum growth inhibition at 48 hours (one generation); P. falciparum luciferase growth in erythrocytes, 48 h; Potency, µM (highest dose often 28.7 µM), inactives show at the top dose activity change, negative = inhibition, most hits filed as inhibitors; 310,000 tested, 5.9% active; AID 504832
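Cell-based growth assay: transgenic P. falciparum expressing firefly luciferase, cultured in red cells within RPMI 1640 containing 0.5% w/v Albumax, 24 mM bicarbonate and gentamycin. A drop in luciferase activity indicates inhibition.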
Numbers without * were called inactive; ? = inconclusive; . = not tested or not shown; [ ] = remark or other dose. In the library only some 11% were active in any assay of this set; here they are far more common. Calls come from the whole dose curve; as a rule, active = well fitted curve in the direction sought with a large enough effect; inconclusive = small, poorly fitted or top-dose-only effect, or another doubt; inactive = no such curve, though single readings can be large; an effect the other way counts as inactive or inconclusive. Unless noted, % is set by controls: 0 for no effect and ±100 for the full control effect; potency is the fitted concentration of half-maximal effect.

SMILES	AMA1-RON2 inh	HCV inhibitor	Pf growth 96h	Pf growth 48h
CCN(CCCNC(=O)CN(C)S(=O)(=O)c1cccc2nsnc12)c1ccccc1	-9%	?	12µM*	?
O=C(O)C1CCC(=O)N1Cc1ccccc1Cl (stereo unspecified)	-1%	3%	10µM*	1%
COc1cccc(NC(=O)C2CCN(C(=O)[C@@H]3Cc4ccccc4CN3C(=O)OC(C)(C)C)CC2)c1	18%	-16%	?	10µM*
CCCCNC(C(=O)Nc1ccc(Cl)c([N+](=O)[O-])c1)c1ccccc1 (stereo unspecified)	8%	-13%	12µM*	?
C#CCOCCOCCOCCNc1nc(N2CCN(C(=O)[C@H]([C@@H](C)CC)n3cc([C@@H](N)CO)nn3)CC2)nc(N2CCN(C(=O)[C@H]([C@@H](C)CC)n3cc([C@@H](N)Cc4ccc(O)cc4)nn3)CC2)n1	5%	17%	-24%	?
O=C(NCCCl)NNc1c(Cl)cc(Cl)cc1Cl	-9%	-1%	?	-30%
O=S1(=O)C=C(SCc2ccc(Cl)c(Cl)c2)Nc2ccccc21	0%	-29%	?	?
CCOC(=O)N1CCN(Cc2c(O)ccc3ccccc23)CC1	1%	13%	25%	90%
CCOCCOC(=O)c1[nH]c2c(c1C)C(=O)CC(c1ccc(N(C)C)cc1)C2 (stereo unspecified)	?	?	11%	?
C[N+](C)(C)CCN1C(=O)c2ccccc2C1=O	1%	.	.	.
O=C(Cn1cnc2ccccc2c1=O)NCCC(=O)Nc1ccc2c(c1)OCCO2	15%	22%	10µM*	52%
COc1ccc(CCNC(=O)CSc2nnnn2C)cc1OC	13%	22%	72%	3%
COc1cccc(CNC(=O)Cc2csc(NC(=O)Nc3ccccc3OC)n2)c1	1%	5.6µM*	?	?
O=c1[nH]c(=S)[nH]c2c1CN(Cc1ccc(F)cc1)CC2	-3%	16%	46%	-15%
Cc1ccc(NS(=O)(=O)c2cccs2)c(C)c1	4%	-13%	?	10%
O=C(NC(=S)Nc1cccc(NC(=S)NC(=O)c2ccco2)n1)c1ccco1	-11%	?	1.3µM*	-10%
CCOC(C)=O	.	.	-19%	-13%
C/C(=N\Nc1ncc(Cl)cc1Cl)c1ccc(C#N)cc1	?	-10%	11%	74%
COC(=O)c1ccc(N2CCOCC2)c(NC(=O)Nc2cccc(OC)c2)c1	8%	-30%	-31%	4%
CCOC(=O)c1[nH]c(C=O)c(C(=O)OCC)c1C	12%	?	?	?
O=C(O)c1cc(S(=O)(=O)N2CC3CC3C2C(=O)O)c(Cl)cc1Cl (stereo unspecified)	-7%	11%	31%	-11%
O=C(CSc1nnc(-c2cccnc2)n1-c1ccccc1)Nc1ccccn1	-14%	-10%	10µM*	16%
Cc1c(-c2cc(Br)ccc2O)nc2cc3c(cc2c1C)OCO3	-13%	-13%	?	.
CCOC(=O)c1ccc(N2CCN(c3ccccc3F)CC2)c(NC(=O)Nc2cccc(OC)c2)c1	-6%	?	?	5.2µM*
CCOc1ccc(N(CC(=O)NC2CC3CCC2C3)S(=O)(=O)c2ccccc2)cc1 (stereo unspecified)	7%	-16%	72%	?
SMILES	AMA1-RON2 inh	HCV inhibitor	Pf growth 96h	Pf growth 48h
O=C(O)Cn1nc(-c2ccccc2)ccc1=O	8%	-3%	3.3µM*	-17%
Cc1cc(NS(=O)(=O)c2ccc(NS(=O)(=O)c3ccc(CC(C)C)cc3)cc2)nc(C)n1	0%	4µM*	12%	33%[5.75 µM]
CN(C)[C@@H]1C(=O)C(C(N)=O)=C(O)[C@]2(O)C(=O)C3=C(O)c4c(O)ccc(Cl)c4[C@H](O)[C@H]3C[C@@H]12	.	.	3.4µM*	6.7µM*
O=C(N/N=C/c1ccc(O)c(O)c1)c1ccc(CSc2cccc3cccnc23)cc1	41%	16µM*	.	0%
C[C@@H](NC(=O)c1nc[nH]c1C(=O)N(C)Cc1ccccc1)c1ccccc1	26%	12%	15%	-13%
CC(Sc1nnc(N)s1)C(=O)NC1CCCCC1C (stereo unspecified)	5%	-4%	14%	?
CC(NC(=O)Nc1ccc(Cl)cc1)c1ccccc1 (stereo unspecified)	4%	-11%	10µM*	24%
CCOC(=O)Cc1csc(NC(=O)Nc2cccc(OC)c2)n1	-2%	-7%	10µM*	?
COc1ccc(C(C(=O)NC2CCCCC2)N(C(=O)c2cccs2)c2ccc3c(c2)OCO3)cc1 (stereo unspecified)	4%	-21%	?	?
CCOc1ccc(-c2cccc(NC(=O)c3ccco3)c2)nn1	12%	0%	10µM*	?
COC(=O)C1=C(C)NC(C)=C(C(=O)OC)C1C(=O)OC(C)C(=O)c1ccccc1 (stereo unspecified)	-4%	15%	?	?
Cc1ccc(C)c(-c2ccc(=O)n(Cc3c(F)cccc3Cl)n2)c1	7%	?	?	-21%
NNC(=O)[C@H](Cc1ccccc1)NC(=O)Nc1ccc2c(c1)OCCO2	37%	5%	?	9.3µM*
c1csc(CN2CCNCC2)c1	7%	-1%	10µM*	16%
CCCCc1ccc(/C=C2/C(=O)ON=C2c2ccccc2)s1	-1%	2%	10µM*	-2%
O=C(Cc1ccc(S(=O)(=O)N2CCOCC2)s1)Nc1ccccc1N1CCCC1	5%	-10%	?	-21%
C/C(=C/c1oc2ccc(O)cc2c1[N+](=O)[O-])N(C)C	?	?	15µM*	.
CC(SCc1ccccc1)C(=O)Nc1ccccc1F (stereo unspecified)	-1%	10%	0.93µM*	33%
CCCCNC(=S)NNc1c(Cl)cc(Cl)cc1Cl	-8%	1%	8.3µM*	-2%
Cc1ccc(NC(=O)CSc2nnc(CNC(=O)c3ccco3)n2C)cc1	12%	4%	-1%	0%
CNS(=O)(=O)c1ccc(NS(=O)(=O)c2ccccc2F)cc1	-4%	22%	?	4%
Cc1ncsc1CCOC(=O)C1C2CC3CC(C2)CC1C3 (stereo unspecified)	14%	11%	13µM*	?
ClCc1nnc(-c2ccccc2)o1	9%	?	16%	2.9µM*
COc1cccc(NC(=S)NCc2cccs2)c1	-5%[2.32 µM]	-15%	313%	40%
Nc1[nH]c(=O)[nH]c(=O)c1N=Nc1ccc(C(=O)O)cc1	0%	6%	11%	-11%
O=C(CN1CCN(Cc2ccccc2Cl)CC1)N/N=C/c1ccco1	17%	11%	15%	0%
CCC(CC)C(=O)Oc1c(Sc2ccccc2[N+](=O)[O-])c(C)nn1C(C)(C)C	-16%	4%	?	9.3µM*
Cc1cc(NC(=NC2CC2)c2ccccc2F)n(-c2ccccc2)n1	9%	12%	0%	?
O=C(c1cc(S(=O)(=O)N2CCOCC2)ccc1F)N1CCc2ccccc21	12%	?	.	.
COc1cccc(N2CC(NS(=O)(=O)c3ccc4ccccc4c3)CC2=O)c1 (stereo unspecified)	-5%	-6%[8.37 µM]	0%	?
